Active and inactive are the calls of the source.

Assay [1] can be described thus: optical density shifts of acrAB sulA E. coli – strain DRC41, OD650, 48 h, E. coli filamentation inducer project, primary screen (AID 1152).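 Further: E. coli MC1000 strain DRC41 lacking acrAB efflux pump and sulA.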 As to conditions: higher = more signal, called active from +8 up or from −8 down.
Assay [2] can be described thus: probe aLefty1 binding on compound microarray – biochemical, small-molecule microarray, 635/667 nm fluorescence, primary screen (AID 1153).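 Further: score merges spot fluorescence with signal-to-noise ratio from the scanned slide images.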 The following applies: higher = more signal.
Assay [3] in a line: plasmodial surface anion channel blockers, osmotic lysis – cell-based, P. falciparum Indochina, OD700, 1 h, primary screen (AID 1154). The following applies: P. falciparum Indochina infected RBC osmotic lysis, higher = more signal, called active from +8 up or from −8 down.
A short description of assay [4]: plasmodial surface anion channel blockers, osmotic lysis – cell-based, P. falciparum Indochina, OD700, 2 h, primary screen (AID 1155).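 Further: lysis reports solute entry through the parasite surface anion channel PSAC.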 As to conditions: P. falciparum Indochina infected erythrocytes, higher = more signal, called active from +8 up or from −8 down.
Assay [5] is described as follows: changes in parasitized red cell lysis, either direction – P. falciparum Indochina, OD700, 3 h, PSAC antagonist project, primary screen (AID 1156). As to conditions: P. falciparum-infected erythrocytes, osmotic lysis, higher = more signal, called active from +8 up or from −8 down.
Assay [6] in a line: plasmodial surface anion channel blockers, osmotic lysis – cell-based, P. falciparum Indochina, OD700, 18 h, primary screen (AID 1157). The following applies: P. falciparum Indochina infected erythrocytes, osmotic lysis OD700, 18 h; higher = more signal, called active from +8 up or from −8 down.
The nature of assay [7]: S6 kinase pathway phospho-S6 level changes – cell-based, A549, cytoblot, luminescence, serum-stimulated, primary screen (AID 1158).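 Further: serum-stimulated A549 lung adenocarcinoma cells; signal is phosphorylated S6 detected by cytoblot immunostaining with HRP secondary.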 As to conditions: 5 h, higher = more signal.
Assay [8] concerns the target NADPH oxidase 2 (Homo sapiens) (UniProt P04839). In words: compounds shifting NOX2 Amplex Red fluorescence – cell-based, HEK293-NOX2, PMA-stimulated, NOX inhibitor project, primary screen (AID 1159). Further: test concentration not given here. The following applies: 45 min, higher = more signal, called active from +8 up or from −8 down.
Assay [9] concerns the target NADPH oxidase 4 (Homo sapiens) (UniProt Q9NPH5). In words: compounds shifting NOX4 Amplex Red fluorescence – cell-based, HEK293-NOX4, tetracycline-induced, NOX inhibitor project, primary screen (AID 1160). The following applies: HEK293-NOX4, Amplex Red H2O2 fluorescence, 45 min; higher = more signal, called active from +8 up or from −8 down.
The target of assay [10] is NADPH oxidase 5 (Homo sapiens) (UniProt Q96PH1). In words: compounds shifting NOX5 Amplex Red fluorescence – cell-based, HEK293-NOX5, NOX inhibitor project, primary screen (AID 1161). As to conditions: HEK293-NOX5, ionomycin, 45 min, higher = more signal.
Chain of NADPH oxidase 5 (Homo sapiens) (Q96PH1 whole entry, looked up): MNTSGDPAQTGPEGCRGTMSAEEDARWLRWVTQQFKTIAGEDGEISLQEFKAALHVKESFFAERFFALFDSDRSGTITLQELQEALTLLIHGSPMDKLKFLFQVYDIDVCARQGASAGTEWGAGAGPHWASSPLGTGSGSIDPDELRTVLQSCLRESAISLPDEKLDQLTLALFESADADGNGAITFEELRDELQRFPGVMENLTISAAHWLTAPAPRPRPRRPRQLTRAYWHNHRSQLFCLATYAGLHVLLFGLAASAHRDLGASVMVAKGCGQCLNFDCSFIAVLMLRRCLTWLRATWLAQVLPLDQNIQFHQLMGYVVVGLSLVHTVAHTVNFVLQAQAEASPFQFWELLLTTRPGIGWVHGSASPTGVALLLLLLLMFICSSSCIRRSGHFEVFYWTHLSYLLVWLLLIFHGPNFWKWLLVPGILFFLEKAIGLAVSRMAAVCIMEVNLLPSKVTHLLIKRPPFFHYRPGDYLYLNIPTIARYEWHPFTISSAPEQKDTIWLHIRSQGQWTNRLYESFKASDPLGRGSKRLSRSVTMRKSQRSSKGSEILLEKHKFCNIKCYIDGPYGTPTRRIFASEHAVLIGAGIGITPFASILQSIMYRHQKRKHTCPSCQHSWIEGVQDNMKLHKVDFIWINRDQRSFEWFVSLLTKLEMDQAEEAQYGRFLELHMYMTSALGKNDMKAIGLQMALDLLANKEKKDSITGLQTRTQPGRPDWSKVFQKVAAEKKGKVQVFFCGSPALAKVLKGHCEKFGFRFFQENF

Chain of NADPH oxidase 4 (Homo sapiens) (Q9NPH5 whole entry, looked up): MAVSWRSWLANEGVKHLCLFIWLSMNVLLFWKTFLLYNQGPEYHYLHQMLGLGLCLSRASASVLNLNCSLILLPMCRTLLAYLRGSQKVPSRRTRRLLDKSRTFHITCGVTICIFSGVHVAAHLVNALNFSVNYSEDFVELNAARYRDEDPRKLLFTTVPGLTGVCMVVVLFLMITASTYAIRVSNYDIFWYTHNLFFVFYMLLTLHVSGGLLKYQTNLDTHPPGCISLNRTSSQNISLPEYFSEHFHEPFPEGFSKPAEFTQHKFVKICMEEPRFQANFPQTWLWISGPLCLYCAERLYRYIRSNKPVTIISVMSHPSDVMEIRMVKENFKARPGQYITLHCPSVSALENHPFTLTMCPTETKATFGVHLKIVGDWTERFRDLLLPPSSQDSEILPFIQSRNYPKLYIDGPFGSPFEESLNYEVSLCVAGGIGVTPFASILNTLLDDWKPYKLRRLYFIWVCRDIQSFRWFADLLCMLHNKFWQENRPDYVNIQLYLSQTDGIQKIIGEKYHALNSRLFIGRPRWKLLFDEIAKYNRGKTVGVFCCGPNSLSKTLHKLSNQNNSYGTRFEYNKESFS
Chain of NADPH oxidase 2 (Homo sapiens) (P04839 whole entry, looked up): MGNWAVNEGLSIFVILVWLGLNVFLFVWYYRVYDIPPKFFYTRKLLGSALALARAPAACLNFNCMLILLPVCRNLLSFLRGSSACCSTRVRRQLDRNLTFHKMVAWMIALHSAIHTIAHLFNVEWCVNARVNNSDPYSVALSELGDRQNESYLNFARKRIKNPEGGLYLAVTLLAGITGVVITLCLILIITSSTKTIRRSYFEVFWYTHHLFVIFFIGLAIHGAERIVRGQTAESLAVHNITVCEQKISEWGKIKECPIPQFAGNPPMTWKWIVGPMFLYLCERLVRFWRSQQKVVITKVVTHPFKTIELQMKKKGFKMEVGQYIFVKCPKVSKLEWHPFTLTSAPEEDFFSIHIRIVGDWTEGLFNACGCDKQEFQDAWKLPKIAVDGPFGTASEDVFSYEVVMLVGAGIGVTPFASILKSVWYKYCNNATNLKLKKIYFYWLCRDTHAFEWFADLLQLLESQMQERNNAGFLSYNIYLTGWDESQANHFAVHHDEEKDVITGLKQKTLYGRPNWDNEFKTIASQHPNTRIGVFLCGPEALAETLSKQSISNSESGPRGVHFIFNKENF

Take `CS(=O)(=O)CCOC(=O)C1=CC(CCCO)=CC(c2cccs2)N(Cc2cc3c(cc2Br)OCO3)C=C1C(=O)OCCS(C)(=O)=O` (stereo not given): the z-score in [1] is 0.702 (inactive); in assay [3] it was 5.62 (inactive); in assay [4] it was 0.944 (inactive); in assay [5] it was 1.85 (inactive); in [6], 0.479 (inactive); in [7], 0.252. Also, the z-score was -2.11 (inactive) in assay [8], -1.1 (inactive) in assay [9] and -1.41 in assay [10]. This compound gave a composite z-score in assay [2] of -0.0767.
Consider `CC(=CC1CCCCC1)[C@@H](NC(=O)c1ccc(C(F)(F)F)cc1)c1ccc(-c2ccccc2)cc1`, for which the z-score is -2.14 (inactive) in [1]; 3.47 (inactive) in assay [3]; 1.03 (inactive) in assay [4]; 0.482 (inactive) in assay [5]; 0.813 (inactive) in [6]; 0.299 in assay [7]. The figures for the z-score in assay [8], in assay [9] and in assay [10] were -0.709 (inactive), -0.683 (inactive) and 0.0858, respectively. Further, in [2], the composite z-score came out at 0.117.
Consider `COCC1=C2[C@@H](CCc3ccccc3)OB(O)C[C@@H]2[C@@H]2C(=O)N(Cc3ccccc3)C(=O)[C@@H]2C1`, for which the z-score in assay [1] is -0.536 (inactive); in assay [3], 1.75 (inactive); in [4], -0.0799 (inactive); in assay [5], -0.558 (inactive); in assay [6], 0.0831 (inactive); in assay [7], 0.533. Besides, the z-score is -0.0858 (inactive) in assay [8], 0.552 (inactive) in [9] and 0.974 in assay [10]. Besides, the composite z-score in [2] is -0.0573.
In the case of `C=CC[C@@]1(C(=O)N2CCOCC2)N=C(c2ccc(OCCCO)cc2)O[C@@H]1c1ccccc1N=[N+]=[N-]`, the z-score in assay [1] is 0.483 (inactive); in assay [3] it was 35.1 (active); in [4], 28.1 (active); in [5] it was 3.17 (inactive); in [6], 7.41 (inactive); in [7] it was 1.92. Besides, the z-score in assay [8] was -2.14 (inactive); in assay [9], -0.164 (inactive); in [10], -2.02. The same compound had a composite z-score in assay [2] of 0.571.
Consider `COC(=O)[C@]1(Cc2ccccc2N=[N+]=[N-])N=C(c2ccc(OCCCO)cc2)O[C@@H]1c1ccccc1N=[N+]=[N-]`, for which the z-score in [1] is -1.19 (inactive); in [3], 29.5 (active); in [4], 27.4 (active); in assay [5], -0.495 (inactive); in assay [6], 6.35 (inactive); in assay [7], 0.0559. Besides, the values for the z-score in assay [8], in assay [9] and in assay [10] were -0.877 (inactive), 0.755 (inactive) and 0.677, respectively. Also, in assay [2], the composite z-score was -0.236.
`CC(C)N1C(=O)c2ccccc2[C@@H](C(=O)NCCCN(C)C)[C@@H]1c1ccc(CO)cc1`: the z-score in [1] was -0.534 (inactive); in assay [3] it was 2.45 (inactive); in assay [4], -0.0098 (inactive); in [5], 2.5 (inactive); in assay [6], 0.181 (inactive); in assay [7], -0.0692. In addition, the z-score in assay [8] was 1.08 (inactive); in [9], -0.858 (inactive); in [10], -1.54. In addition, the composite z-score in [2] worked out at 1.17.
As for `CCCCCCCCCCC(O)C1C=CC2C(=O)N(Cc3ccccc3)C(=O)C2N1n1cnnc1` (stereo not given), the z-score was -1.55 (inactive) in assay [1]; 1.32 (inactive) in assay [3]; -0.595 (inactive) in [4]; 1.6 (inactive) in assay [5]; -2.48 (inactive) in [6]; 1.19 in assay [7]. Besides, the z-score in assay [8] is -2.6 (inactive); in assay [9], -1.1 (inactive); in assay [10], -4.63. The same compound gave a composite z-score in assay [2] of 0.918.
Take `C=C[C@@H](COC(C)=O)N(Cc1ccc([N+](=O)[O-])cc1)S(=O)(=O)c1ccc(Br)cc1`: the z-score in assay [1] was 2 (inactive); in assay [3] it was 7.66 (inactive); in [4], 0.824 (inactive); in assay [5], 2.31 (inactive); in assay [6], 0.79 (inactive); in assay [7] it was 0.354. In addition, the z-score in assay [8] is 0.495 (inactive); in assay [9], 0.851 (inactive); in assay [10] it was -0.559. Moreover, the composite z-score in assay [2] was 0.0012.
Consider `C=C(COC)C(=O)CC[C@H](OC(C)=O)c1cccc(OCCO)c1`, for which the z-score in assay [1] is 0.527 (inactive); in [3], 4.14 (inactive); in assay [4], -1.22 (inactive); in assay [5], 1.88 (inactive); in assay [6] it was -1.48 (inactive); in assay [7] it was 2.19. Further, the figures for the z-score in assay [8], in assay [9] and in [10] were -1.66 (inactive), -0.724 (inactive) and -1.46, respectively. Further, the composite z-score in [2] is -0.393.
As for `CC(C)C[C@@H]1NC(=O)[C@H]2C[C@@H](C(=O)NCCCCCNC(=O)CS)[C@@H](c3cccc(OCCO)c3)N2C1=O`, the z-score in assay [1] is -0.586 (inactive); in assay [3], 2.59 (inactive); in assay [4], 0.505 (inactive); in assay [5], -0.47 (inactive); in [6] it was 0.327 (inactive); in [7], -0.592. The z-score in [8] is 2.16 (inactive); in [9], 1.21 (inactive); in assay [10] it was 0.93. Also, in [2], the composite z-score is -0.0511.
Take `Cc1ccc([C@H]2C(C(=O)O)=C[C@@H](C)N2S(=O)(=O)c2ccc(C)cc2)cc1`: the z-score in [1] is -0.832 (inactive); in [3], 1 (inactive); in assay [4], 0.587 (inactive); in assay [5], 0.018 (inactive); in assay [6], 0.39 (inactive); in [7] it was -0.848. Moreover, the z-score in assay [8] is 0.534 (inactive); in assay [9] it was 0.259 (inactive); in assay [10] it was 0.101. The compound further returned a composite z-score in [2] of -0.149.
Turning to `O=C1c2ccccc2[C@@]2(Cc3ccccc3N(Cc3ccccc3)C2=O)[C@H](c2ccc(CO)cc2)N1C1CCCCC1`, the z-score was 0.414 (inactive) in assay [1]; -0.101 (inactive) in assay [3]; 0.546 (inactive) in assay [4]; 0.105 (inactive) in assay [5]; 0.327 (inactive) in assay [6]; 0.126 in assay [7]. The z-score in assay [8] is 0.162 (inactive); in assay [9], -0.143 (inactive); in [10], -0.548. Besides, the composite z-score in [2] is 0.0437.
Take `CC(C)NC(=O)[C@@H]1c2ccccc2C(=O)N(Cc2ccccc2)[C@H]1c1ccc(CO)cc1`: the z-score in assay [1] is -0.355 (inactive); in [3], 1.36 (inactive); in [4], 0.573 (inactive); in assay [5] it was 1.65 (inactive); in [6], 0.351 (inactive); in assay [7], 0.0506. The z-score in [8] was -0.767 (inactive); in [9], 0.333 (inactive); in assay [10], -1.66. This compound also gave a composite z-score in assay [2] of 0.108.

For the origin of these results see PubChem BioAssay.
